Results: PubChem BioAssay (NCATS)
Where “and” joins values, the source holds several entries; their conditions need not be identical. Equal values may be shown once. Records with an inconclusive call do not appear. Calls of active or inactive are those of the source. Unless noted, the call rests on the fitted dose curve; in most records, active means well fitted curve in the direction sought with a large enough effect; inconclusive means small, poorly fitted or top-dose-only effect, or another doubt; inactive means no such curve, though single readings can be large; an effect the other way counts as inactive or inconclusive.

Assays:
[1] = Cell Viability - LYMP2-025 (AID 976); further: potency means the concentration at half of the fitted maximal effect
Method in brief: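 In qHTS format, LYMP2-025 lymphoblastoid cells in complete culture medium received compound for 24 hr; ATP-based CellTiter-Glo signal gave viability, with AC50 derived by Hill equation.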

[2] = Cell Viability - LYMP2-002 (AID 977); further: potency means the concentration at half of the fitted maximal effect
Method in brief: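 Human lymphoblastoid LYMP2-002 cells, 2500 per well, exposed to compounds for 24 h at 37 C in complete medium; viability read as intracellular ATP by CellTiter-Glo luminescence, AC50 from Hill fits.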

[3] = Cell Viability - LYMP2-006 (AID 978); further: nearly all actives have a fitted effect of over 60% in size; further: potency means the concentration at half of the fitted maximal effect
Method in brief: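 Potency values are Hill-fit AC50s for decreases in intracellular ATP (CellTiter-Glo luminescence). LYMP2-006 lymphoblastoid cells, 2500 per well, were exposed to compound in complete culture medium for 24 hr at 37 C.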

[4] = Cell Viability - LYMP2-007 (AID 979);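 further: cells exposed to compound for 24 h before reading; nearly all actives have a fitted effect of over 60% in size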; further: potency means the concentration at half of the fitted maximal effect
Method in brief: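 Acute toxicity is scored as a concentration-dependent fall in intracellular ATP in human lymphoblastoid cells treated 24 hr at 37 C, measured by luciferase luminescence; Hill-equation modelling yields AC50.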

[5] = Cell Viability - LYMP2-008 (AID 980); further: nearly all actives have a fitted effect of over 60% in size; further: potency means the concentration at half of the fitted maximal effect
Method in brief: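 Acute cytotoxicity is scored as concentration-dependent loss of cellular ATP in a human lymphoblastoid line after 24 hr treatment at 37 C. ATP is quantified by luciferase luminescence.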

[6] = Cell Viability - LYMP2-010 (AID 981); further: nearly all actives have a fitted effect of over 55% in size; further: potency means the concentration at half of the fitted maximal effect
Method in brief: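 Acute toxicity is scored as a concentration-dependent loss of cellular ATP in human lymphoblastoid cells after 24 hr compound exposure in complete medium. Tetraoctylammonium bromide is the positive control.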

[7] = Cell Viability - LYMP2-012 (AID 982);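 further: cellular ATP by luciferase luminescence where a drop means cytotoxicity; cells exposed to compound for one day before reading; nearly all actives have a fitted effect of over 55% in size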; further: potency means the concentration at half of the fitted maximal effect
[8] = Cell Viability - LYMP2-014 (AID 983); further: nearly all actives have a fitted effect of over 50% in size; further: potency means the concentration at half of the fitted maximal effect
Method in brief: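 Decrease in intracellular ATP after 24 hr treatment at 37 C, measured by luciferase luminescence, indicated cytotoxicity. Concentration-response data were fitted with the standard Hill equation to give AC50.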

[9] = Cell Viability - LYMP2-016 (AID 984); further: nearly all actives have a fitted effect of over 55% in size; further: potency means the concentration at half of the fitted maximal effect
Method in brief: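 Cytotoxicity was scored by luminescent ATP content (CellTiter-Glo) after 24 h compound exposure at 37 C of a human lymphoblastoid line at 2500 cells/well. Concentration-response data were fitted to the Hill equation for AC50.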

[10] = Cell Viability - LYMP2-018 (AID 985);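 further: compound exposure lasted 24 hr at 37 °C; nearly all actives have a fitted effect of over 50% in size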; further: potency means the concentration at half of the fitted maximal effect
Method in brief: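 Acute cytotoxicity is scored as a concentration-dependent drop in intracellular ATP after 24 hr exposure of the lymphoblastoid line in complete culture medium, measured by luciferase luminescence. Potency is expressed as AC50 from Hill modelling.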

[11] = Cell Viability - LYMP2-020 (AID 986); further: nearly all actives have a fitted effect of over 55% in size; further: potency means the concentration at half of the fitted maximal effect
Method in brief: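 Acute cytotoxicity in a human lymphoblastoid line is scored as a concentration-dependent fall in cellular ATP after 24 hr at 37 C in complete medium. The positive control is tetraoctylammonium bromide, and potency is given as Hill-fit AC50.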

[12] = Cell Viability - LYMP2-022 (AID 987); further: nearly all actives have a fitted effect of over 55% in size; further: potency means the concentration at half of the fitted maximal effect
Method in brief: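 Acute toxicity in a human lymphoblastoid line is scored as decreased intracellular ATP after 24 hr compound treatment at 37 C. ATP is measured by CellTiter-Glo luminescence; curves are fitted with the Hill equation to give AC50.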

[13] = Cell Viability - LYMP2-024 (AID 988); further: nearly all actives have a fitted effect of over 60% in size; further: potency means the concentration at half of the fitted maximal effect
Method in brief: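 Acute toxicity is measured as concentration-dependent loss of intracellular ATP in a human lymphoblastoid line treated 24 hours at 37 C. Luciferase luminescence quantifies ATP; AC50 values come from standard Hill-equation modelling.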

[14] = Cell Viability - LYMP2-026 (AID 989); further: nearly all actives have a fitted effect of over 50% in size; further: potency means the concentration at half of the fitted maximal effect
Method in brief: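 Concentration-dependent loss of intracellular ATP in human lymphoblastoid cells after 24 hr at 37 C, quantified by luciferase luminescence. AC50 derived from standard Hill equation.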

[15] = Cell Viability - LYMP1-002 - Assay at 24 hr (AID 993); further: potency means the concentration at half of the fitted maximal effect
Method in brief: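 qHTS, LYMP1-002 lymphoblastoid, 24 h cpd, 37 C, CellTiter-Glo ATP luminescence; AC50 via Hill eq.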

[16] = qHTS Assay for Lipid Storage Modulators (AID 1519; calls by dose curve; on activity change, negative = inhibition: on the % scale 0 is the no-effect control and ±100 the full control effect); conditions: Drosophila S3 cells, BODIPY lipid droplet/cell ratio, laser cytometry, cells loaded with oleic acid
Method in brief: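 Cells seeded at 5,000 per well were treated with compounds over a concentration series and loaded with oleic acid (400 uM, as added). Lipid droplet fluorescence (488 nm excitation, 500-530 nm channel) was read by laser-scanning cytometry and normalized to 20 uM Triacsin C.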

[17] = molecular target: Alpha-galactosidase A (Homo sapiens) (UniProt P06280); experiment: Counterscreen for Glucocerebrosidase Inhibitors: qHTS Assay for Human alpha-Galactosidase at pH 4.5 (AID 992); further: 0% is about no effect
Chain of Alpha-galactosidase A (Homo sapiens) (P06280 whole entry, looked up): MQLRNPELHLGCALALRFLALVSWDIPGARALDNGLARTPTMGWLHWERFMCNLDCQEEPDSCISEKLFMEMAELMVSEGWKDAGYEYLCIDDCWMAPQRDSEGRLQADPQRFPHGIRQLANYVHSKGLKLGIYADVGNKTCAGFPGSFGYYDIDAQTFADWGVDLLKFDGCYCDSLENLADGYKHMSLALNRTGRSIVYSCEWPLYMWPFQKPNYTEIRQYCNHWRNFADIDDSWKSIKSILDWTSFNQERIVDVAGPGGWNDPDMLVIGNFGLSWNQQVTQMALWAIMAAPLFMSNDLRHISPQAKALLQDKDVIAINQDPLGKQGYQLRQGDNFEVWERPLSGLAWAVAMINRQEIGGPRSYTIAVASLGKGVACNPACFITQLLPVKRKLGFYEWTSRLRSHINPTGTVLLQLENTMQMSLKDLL
Method in brief: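 Human enzyme (2 nM) with 80 uM 4-methylumbelliferyl alpha-D-galactopyranoside in 50 mM citric acid, 0.005% Tween-20, pH 4.5, 20 min at room temperature. Compounds 0.7 nM–77 uM; fluorescence Ex 365/Em 440 after pH 10 stop; AC50 from Hill fits.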

[18] = molecular target: DNA repair nuclease/redox regulator APEX1 (Homo sapiens) (UniProt P27695); experiment: qHTS Validation Assay for Inhibitors of the Human Apurinic/apyrimidinic Endonuclease 1 (APE1) (AID 1705;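 further: TAMRA fluorescence gain over two minutes as APE1 cuts a quenched THF abasic duplex; on the % scale 0 is the no-effect control and ±100 the full control effect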)
Chain of DNA repair nuclease/redox regulator APEX1 (Homo sapiens) (P27695 whole entry, looked up): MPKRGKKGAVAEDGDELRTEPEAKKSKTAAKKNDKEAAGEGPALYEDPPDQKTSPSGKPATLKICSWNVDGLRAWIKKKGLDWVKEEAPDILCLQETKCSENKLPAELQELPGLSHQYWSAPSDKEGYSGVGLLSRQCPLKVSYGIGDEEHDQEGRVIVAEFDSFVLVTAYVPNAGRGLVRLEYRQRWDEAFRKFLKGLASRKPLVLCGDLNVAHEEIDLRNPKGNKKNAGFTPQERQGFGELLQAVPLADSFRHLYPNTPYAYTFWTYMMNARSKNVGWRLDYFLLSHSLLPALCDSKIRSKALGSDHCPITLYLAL
Method in brief: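 Activity read as rising fluorescence (598 nm emission, 525 nm excitation) from incision of a TAMRA/BHQ-2 duplex carrying a THF abasic site (50 nM). Compound and enzyme sat 15 min at RT before substrate start; signal change between first and third 60-s reads.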

[19] = Counterscreen for APE1 Inhibitors: Fluorescent Dye Displacement Validation Assay (AID 1707);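 further: plate controls were ThO with dsDNA and no compound for no effect and ThO without dsDNA for full effect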
Method in brief: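 Thiazole Orange (250 nM) bound to 50 nM TAMRA-labelled dsDNA with tetrahydrofuran abasic site; displacement by DNA-binding compounds lowers fluorescence. Buffer 50 mM Tris-HCl pH 7.5, 50 mM NaCl, 2 mM MgCl2, 0.01% Tween-20; endpoint read at 480/540 nm.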

[20] = measured here: cell count channel max response
[21] = measured here: lipid channel max response

CC(=O)Oc1ccc(C(c2ccc(OC(C)=O)cc2)c2ccccn2)cc1
inactive: Potency [1] | Potency [2] | Potency [3] | Potency [4] | Potency [5] | Potency [6] | Potency [7] | Potency [8] | Potency [9] | Potency [10] | Potency [11] | Potency [12] | Potency [13] | Potency [14] | Potency [15]

COC1=CC(=O)C[C@@H](C)[C@]12Oc1c(Cl)c(OC)cc(OC)c1C2=O
inactive: Potency [1] | Potency [2] | Potency [3] | Potency [4] | Potency [5] | Potency [6] | Potency [7] | Potency [8] | Potency [9] | Potency [10] | Potency [11] | Potency [12] | Potency [13] | Potency [14] | Potency [15] | activity change, negative = inhibition ([16]; at 57.5 µM (top of the series)) 14.1%
4.54%: max response [16, 20]
22.2%: max response [16, 21]

COc1cccc2c1C(=O)c1c(O)c3c(c(O)c1C2=O)C[C@@](O)(C(=O)CO)C[C@@H]3O[C@H]1C[C@H](N)[C@H](O)[C@H](C)O1
active: Potency [1] 0.501 µM | Potency [2] 0.251 µM | Potency [4] 1 µM | Potency [6] 0.251 µM | Potency [7] 0.199 µM | Potency [8] 0.316 µM | Potency [9] 0.251 µM | Potency [10] 0.158 µM | Potency [11] 0.316 µM | Potency [12] 0.251 µM | Potency [13] 0.199 µM | Potency [14] 0.501 µM | Potency [15] 1 µM

CN1[C@@H]2CC[C@H]1CC(OC(=O)c1c[nH]c3ccccc13)C2 (some centres not stated)
inactive: outcome [17]

CC(O)C(=O)O (configuration not stated)
inactive: Potency [1] | Potency [2] | Potency [3] | Potency [4] | Potency [5] | Potency [6] | Potency [7] | Potency [8] | Potency [9] | Potency [10] | Potency [11] | Potency [12] | Potency [13] | Potency [14] | Potency [15]

CCCC1O[C@@H]2C[C@H]3[C@@H]4CCC5=CC(=O)C=C[C@]5(C)[C@H]4[C@@H](O)C[C@]3(C)[C@]2(C(=O)CO)O1 (some centres not stated)
inactive: outcome [17]

CN=C(NC#N)Nc1ccc(C2=NNC(=O)CC2C)cc1 (configuration not stated)
inactive: activity change, negative = inhibition ([16]; at 57.5 µM (top of the series)) 2.25% | Potency [18] | outcome [19]
14.7%: max response [16, 20]
17.1%: max response [16, 21]

COc1cc(-c2ccc(=O)[nH]n2)ccc1OC(F)F
inactive: outcome [17] | Potency [18] | outcome [19]

NC(=NCCCCCCN=C(N)/N=C(\N)Nc1ccc(Cl)cc1)/N=C(\N)Nc1ccc(Cl)cc1
active: Potency [3] 39.8 µM | Potency [4] 39.8 µM | Potency [5] 39.8 µM | Potency [6] 39.8 µM | Potency [7] 39.8 µM | Potency [8] 39.8 µM | Potency [9] 50.1 µM | Potency [10] 39.8 µM | Potency [11] 39.8 µM | Potency [12] 39.8 µM | Potency [13] 39.8 µM | Potency [14] 50.1 µM | Potency [15] 39.8 µM

O=c1ccc2ccccc2o1
inactive: Potency [1] | Potency [2] | Potency [3] | Potency [4] | Potency [5] | Potency [6] | Potency [7] | Potency [8] | Potency [9] | Potency [10] | Potency [11] | Potency [12] | Potency [13] | Potency [14] | Potency [15]

C[C@]12CC[C@@H]3c4ccc(O)cc4CC[C@H]3[C@@H]1CC[C@@H]2O
inactive: Potency [1] | Potency [3] | Potency [4] | Potency [5] | Potency [6] | Potency [7] | Potency [8] | Potency [9] | Potency [11] | Potency [12] | Potency [13] | Potency [14] | outcome [17] | Potency [15] | Potency [18] | outcome [19]

CC/C(=C(/CC)c1ccc(O)cc1)c1ccc(O)cc1
inactive: Potency [1] | Potency [2] | Potency [3] | Potency [4] | Potency [5] | Potency [8] | Potency [9] | Potency [10] | Potency [11] | Potency [12] | Potency [13] | Potency [14] | Potency [15]

Oc1cc(O)c2c(c1)O[C@H](c1ccc(O)c(O)c1)[C@H](O)C2
inactive: outcome [17] | activity change, negative = inhibition ([16]; at 25.7 µM (top of the series)) -1.15% and 0.397%
-4.1% and -15.5%: max response [16, 21]
-2.18% and -16.1%: max response [16, 20]

COc1cc(NS(C)(=O)=O)ccc1Nc1c2ccccc2nc2ccccc12
inactive: outcome [17] | activity change, negative = inhibition ([16]; at 57.5 µM (top of the series)) 0.361%
-18.5%: max response [16, 20]
-18.7%: max response [16, 21]

CNCCC(Oc1ccccc1C)c1ccccc1 (configuration not stated)
inactive: activity change, negative = inhibition ([16]; at 57.5 µM (top of the series)) 2.16% | Potency [18] | outcome [19]
23.2%: max response [16, 21]
19.1%: max response [16, 20]

C[C@@H]1C(=O)NC2=Nc3cccc(Cl)c3CN21
inactive: outcome [17] | activity change, negative = inhibition ([16]; at 57.5 µM (top of the series)) 2.07% | Potency [18] | outcome [19]
-17.8%: max response [16, 21]
-20.8%: max response [16, 20]
